These results are taken from PMC5540273 (PLoS ONE, 2017).
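Note: KINOMEscan kinase panel screen.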

The test deals with EPHA1. To be noted: concentration: 1 μM, replicates: in singlicate; n = 1.
Regarding `Cc1ccc(C(=O)Nc2ccc(Nc3ccnc4cc(-c5nccs5)ccc34)cc2O)cc1.Cl` [GW494702], the “%Inh” value worked out at 8%.

Consider `CC(C)c1nc(-c2cccc(NS(=O)(=O)c3c(F)cccc3F)c2F)c(-c2ccnc(Nc3ccc(N4CCOCC4)nc3)n2)s1` [GSK2008607], for which the “%Inh” value is 98.9%.

In the case of `Cl.c1ccc(-c2ccc3c(Nc4ccc5[nH]ccc5c4)ccnc3c2)nc1` [GW440138], the “%Inh” value is on record as 48%.

With `Nc1ncc(-c2cccnc2)c2scc(-c3ccc4c(c3)CCN4C(=O)Cc3ccccc3)c12` [GSK683281], the “%Inh” value amounted to 13%.

As for `COc1cc(Nc2nccc(-c3c(-c4cccc(NC(=O)c5c(F)cccc5F)c4)nn4ccccc34)n2)cc(OC)c1OC` [GSK323521], the “%Inh” value came out at 12%.

On to `CCc1ccc(-c2ccc3c(c2)-c2c(cnn2C)S(=O)(=O)N3C)cc1`, for which the “%Inh” value was found to be 0%.

Turning to `COC(=O)Nc1nc2cc(Oc3ccc(NC(=O)Nc4cc(C(F)(F)F)ccc4F)cn3)ccc2[nH]1.Cl.Cl` [GW681170], the “%Inh” value came to 64%.

Regarding `Cc1occc1-c1ncc(OC[C@@H](N)Cc2c[nH]c3ccccc23)cc1-c1ccc2[nH]nc(C)c2c1.O=C(O)C(F)(F)F` [GSK682037], the “%Inh” value is listed as 0%.

With `O=C(Nc1cccc(Oc2ccc3nc(NC(=O)C4CC4)cn3n2)c1)c1ccccc1C(F)(F)F`, the “%Inh” value is 35%.

As to `CSc1cccc2c(-c3ccncn3)c(-c3ccc(F)cc3)nn12` [GW514786], the “%Inh” value is listed as 18%.

Take `COc1cc(Nc2ncc3c(C)nc(-c4cc5ccccc5[nH]4)n3n2)cc(OC)c1OC` [GW869516]: the “%Inh” value is reported as 41%.
